For 36 sequences, thermal melting temperature results are on record in the supplement of paper PMC7726561.

In all, about 1,100 sequences were measured (“thermal melting temperature (Tm) of peptide-HLA complex”: median about 58, lowest 2% from about 42 on). Shown is part of a subset that was picked to be rich in the lowest values.

First the molecules themselves.
B1: unnamed (peptide)
chain: RLMNDMTAV
B2: unnamed (peptide)
chain: SLLDGHFVL
B3: unnamed (peptide)
chain: RLLDGAFKL
B4: unnamed (peptide)
chain: VLIDYQRNV
B5: unnamed (peptide)
chain: FLSSVIQNL
B6: unnamed (peptide)
chain: QLYNQIIKL
B7: unnamed (peptide)
chain: IQDFEMPTV
B8: unnamed (peptide)
chain: VMLDVPIRL
B9: unnamed (peptide)
chain: HLIDDLLAA
B10: unnamed (peptide)
chain: ALFPAPLAQI
B11: unnamed (peptide)
chain: NIIELVHQV
B12: unnamed (peptide)
chain: KLGDFGLLV
B13: unnamed (peptide)
chain: FLNPDEVHAI
B14: unnamed (peptide)
chain: FLMENGSITSI
B15: unnamed (peptide)
chain: YLSGIAHFL
B16: unnamed (peptide)
chain: SLAQYLINA
B17: unnamed (peptide)
chain: TIPEAFRGV
B18: unnamed (peptide)
chain: KLLWTTSRV
B19: unnamed (peptide)
chain: RVIGTLEEV
B20: unnamed (peptide)
chain: YLDEDTIYHL
B21: unnamed (peptide)
chain: AALEEADKMFL
B22: unnamed (peptide)
chain: SVTSEGIKAV
B23: unnamed (peptide)
chain: TVADKIHSV
B24: unnamed (peptide)
chain: KMDEVLYSI
B25: unnamed (peptide)
chain: RLAEVGQYEQV
B26: unnamed (peptide)
chain: TLIGLSIKV
B27: unnamed (peptide)
chain: SVAEGRALMSV
B28: unnamed (peptide)
chain: FQVDEIYTV
B29: unnamed (peptide)
chain: ILDQKVALL
B30: unnamed (peptide)
chain: ILDQKINEV
B31: unnamed (peptide)
chain: VILESDPQQVV
B32: unnamed (peptide)
chain: IIADMDKWTV
B33: unnamed (peptide)
chain: SMGQLPHTV
B34: unnamed (peptide)
chain: ALERLLPQV
B35: unnamed (peptide)
chain: KLYQEVEIASV
B36: unnamed (peptide)
chain: SLLPFLKAV
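Note: lysates heated 10 min at 37–73 °C, complexes pulled down with pan-HLA I antibody, peptide signal by DIA-MS relative to 37 °C, Tm where half the complex is unfolded.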

This assay has as its target HLA-A*02:01. Briefly: thermal melting temperature (Tm) of peptide-HLA complex; higher = more thermostable pHLA complex. As to conditions: C1R-A*02:01.
As to B1, the thermal melting temperature came out at 58.9 °C.
The figure for B2 is 40.1 °C; for B3 it is 49.9 °C; for B4 it is 60.1 °C.
The figure for B5 is 58.3 °C; for B6 it is 56.1 °C; for B7 it is 50.9 °C.
For B8 the value was 55.9 °C; for B9, 41.1 °C.
In turn, B10 gave a thermal melting temperature of 62.7 °C.
For B11 the value was 57.1 °C; for B12, 60.4 °C; for B13, 59.9 °C.
For B14 the value was 58.2 °C.
The figure for B15 is 62 °C.
B16 showed a thermal melting temperature of 56.7 °C.
The sequence B17 yielded a thermal melting temperature of 46.3 °C.
Consider B18, for which the thermal melting temperature stood at 60.1 °C.
For the sequence B19, the thermal melting temperature was found to be 57.6 °C.
For B20 the value was 45.2 °C; for B21, 53.3 °C; for B22, 46 °C.
The figure for B23 is 55.7 °C; for B24 it is 59 °C; for B25 it is 56.3 °C.
For B26 the value was 56.7 °C.
The sequence B27 came in with a thermal melting temperature of 56.8 °C.
For B28 the value was 56 °C; for B29, 41.7 °C.
For B30 the value was 60 °C.
For B31 the value was 40.1 °C; for B32, 54.6 °C.
For B33, the thermal melting temperature was 41.4 °C.
B34: the thermal melting temperature came out at 59.2 °C.
The figure for B35 is 61 °C; for B36 it is 61.9 °C.
